Assay results published in PubChem BioAssay AID1159580 (chemical genetic matrix, 2015).
Values joined by “and” are separate entries in the source; they are usually repeats but may differ in a detail not shown here. Equal values may be shown once. Among all 5,500 compounds or so, about 2,000 (36%) were called active. Inconclusive results (about 18%) are left out. Rule as the data show it: active = normalized growth mostly below about 0.91 (no sharp cut-off); inconclusive = no clear call, values can overlap the other calls; inactive = mostly above about 0.92. Some of the results follow.

Assay: chemical genetic growth profiling, strain panel (AID 1159580);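 also: tested at 20 µM; growth read once vehicle control cultures reached saturation at 30 °C; 1 = growth at the plate median or of vehicle wells; lower values mean less growth of the strain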
Settings: S. cerevisiae deletion strains, growth OD

Measured: normalized growth

CCOC(=O)c1ccc(N)cc1
inactive: locus YAL021C, strain ccr4, active compounds read low 1.03 | locus YAL026C, strain drs2, active compounds read low 1 | locus YAL030W, strain snc1, active compounds read low 1.01 | locus YBL061C, strain skt5, active compounds read low 0.999 | locus YBR009C, strain hhf1, active compounds read low 0.98 | locus YBR021W, strain FUR4, active compounds read low 0.998 | locus YBR023C, strain chs3, active compounds read low 1.03 | locus YBR171W, strain sec66, active compounds read low 1.03 | locus YBR229C, strain ROT2, active compounds read low 0.999 | locus YBR231C, strain swc5, active compounds read low 1 | locus YBR279W, strain paf1, active compounds read low 1 | locus YCL011C, strain gbp2, active compounds read low 0.987 | locus YCL016C, strain dcc1, active compounds read low 1.01 | locus YCL029C, strain bik1, active compounds read low 0.993 | locus YCL061C, strain MRC1, active compounds read low 1.01 | locus YCL069W, strain vba3, active compounds read low 0.993 | locus YCR088W, strain abp1, active compounds read low 1.01 | locus YDL005C, strain med2, active compounds read low 1.01 | locus YDL035C, strain GPR1, active compounds read low 1.01 | locus YDL040C, strain nat1, active compounds read low 1.01 | locus YDL074C, strain BRE1, active compounds read low 0.994 | locus YDL101C, strain DUN1, active compounds read low 0.993 | locus YDL185W, strain tfp1, active compounds read low 0.994 | locus YDL192W, strain arf1, active compounds read low 1.01 | locus YDR001C, strain nth1, active compounds read low 0.999 | locus YDR069C, strain doa4, active compounds read low 1.04 | locus YDR101C, strain arx1, active compounds read low 1.01 | locus YDR137W, strain rgp1, active compounds read low 1.01 | locus YDR150W, strain NUM1, active compounds read low 0.993 | locus YDR159W, strain sac3, active compounds read low 1 | locus YDR162C, strain NBP2, active compounds read low 0.999 | locus YDR195W, strain ref2 1.09 | locus YDR297W, strain sur2, active compounds read low 1.01 | locus YDR318W, strain mcm21, active compounds read low 0.994 | locus YDR334W, strain swr1, active compounds read low 1.02 | locus YDR335W, strain msn5, active compounds read low 1.02 | locus YDR388W, active compounds read low 0.989 | locus YDR392W, strain spt3, active compounds read low 0.941 | locus YDR502C, strain sam2, active compounds read low 0.987 | locus YEL003W, strain gim4, active compounds read low 1.02 | locus YEL037C, strain rad23, active compounds read low 1.01 | locus YEL061C, strain CIN8 (second series), active compounds read low 1.04 | locus YEL061C, strain CIN8, active compounds read low 1.01 | locus YER015W, strain faa2, active compounds read low 1.01 | locus YER016W, strain bim1, active compounds read low 0.972 | locus YER110C, active compounds read low 0.995 | locus YER111C, strain swi4, active compounds read low 1 | locus YER155C, strain BEM2 (second series), active compounds read low 0.952 | locus YER155C, strain BEM2, active compounds read low 1.01 | locus YER167W, strain BCK2, active compounds read low 1 | locus YFR010W, strain ubp6, active compounds read low 1.02 | locus YGL078C, strain dbp3, active compounds read low 0.996 | locus YGL086W, strain mad1, active compounds read low 0.993 | locus YGL167C, strain pmr1, active compounds read low 1.03 | locus YGL173C, strain kem1, active compounds read low 0.998 | locus YGL227W, strain vid30, active compounds read low 1.02 | locus YGL240W, strain doc1, active compounds read low 0.996 | locus YGL248W, strain PDE1, active compounds read low 0.997 | locus YGL253W, strain hxk2, active compounds read low 1.01 | locus YGR135W, strain pre9, active compounds read low 0.99 | locus YGR252W, strain gcn5, active compounds read low 0.959 | locus YHR013C, strain ard1, active compounds read low 1.04 | locus YHR027C, strain rpn1, active compounds read low 1.01 | locus YHR030C, strain SLT2, active compounds read low 1.01 and 1.02 | locus YHR079C, strain IRE1 (second series), active compounds read low 0.994 | locus YHR079C, strain IRE1, active compounds read low 0.993 | locus YHR094C, strain hxt1, active compounds read low 0.984 | locus YHR129C, strain ARP1, active compounds read low 1 | locus YHR142W, strain chs7, active compounds read low 0.963 | locus YHR200W, strain rpn10, active compounds read low 0.989 | locus YIL066C, strain RNR3, active compounds read low 1.02 | locus YIL073C, strain SPO22, active compounds read low 0.943 | locus YIL125W, strain kgd1, active compounds read low 0.991 | locus YIR030C, strain dcg1, active compounds read low 0.997 | locus YJL092W, strain hpr5, active compounds read low 1.02 | locus YJL095W, strain BCK1 (second series), active compounds read low 1.01 | locus YJL095W, strain BCK1, active compounds read low 0.995 and 0.999 | locus YJL115W, strain asf1, active compounds read low 1.02 | locus YJL129C, strain trk1, active compounds read low 1.04 | locus YJL134W, strain LCB3, active compounds read low 1 | locus YJL154C, strain vps35, active compounds read low 1.01 | locus YJL164C, strain tpk1, active compounds read low 0.982 | locus YJL166W, strain qcr8, active compounds read low 1.01 | locus YJL168C, strain set2, active compounds read low 0.992 | locus YJL187C, strain SWE1 (second series), active compounds read low 0.985 | locus YJR043C, strain POL32, active compounds read low 1.02 | locus YJR066W, strain TOR1, active compounds read low 0.966 | locus YKL009W, strain mrt4, active compounds read low 0.976 | locus YKL068W, active compounds read low 0.993 | locus YKL085W, strain MDH1 (second series), active compounds read low 0.996 | locus YKL085W, strain MDH1, active compounds read low 0.996 | locus YKL160W, strain elf1, active compounds read low 1.02 | locus YKL190W, strain CNB1, active compounds read low 0.988 | locus YKR001C, strain vps1, active compounds read low 0.987 | locus YKR091W, strain srl3, active compounds read low 1.01 | locus YLL001W, strain dnm1, active compounds read low 1.01 | locus YLL026W, active compounds read low 1.02 | locus YLL041C, strain sdh2, active compounds read low 1.02 | locus YLR027C, strain aat2, active compounds read low 1 | locus YLR039C, strain RIC1, active compounds read low 1.01 | locus YLR058C, strain SHM2, active compounds read low 0.999 | locus YLR102C, strain apc9, active compounds read low 0.989 | locus YLR113W, strain HOG1, active compounds read low 0.979 | locus YLR221C, strain rsa3, active compounds read low 1.01 | locus YLR258W, strain gsy2, active compounds read low 0.998 | locus YLR262C, strain YPT6 (second series), active compounds read low 1.03 | locus YLR262C, strain YPT6, active compounds read low 0.988 | locus YLR268W, strain sec22, active compounds read low 0.991 | locus YLR320W, strain mms22, active compounds read low 0.978 | locus YLR330W, strain CHS5, active compounds read low 1.01 | locus YLR342W, strain FKS1 (second series), active compounds read low 1.03 | locus YLR342W, strain FKS1, active compounds read low 1 | locus YLR357W, strain rsc2, active compounds read low 1.05 | locus YLR370C, strain arc18, active compounds read low 1.01 | locus YLR371W, strain rom2, active compounds read low 0.994 | locus YLR384C, strain iki3, active compounds read low 1.02 | locus YLR418C, strain cdc73, active compounds read low 0.988 | locus YML016C, strain PPZ1, active compounds read low 1 | locus YML032C, strain rad52, active compounds read low 0.995 | locus YML120C, strain ndi1, active compounds read low 1.02 | locus YML124C, strain tub3, active compounds read low 0.992 | locus YMR058W, strain fet3, active compounds read low 1.03 | locus YMR078C, strain ctf18, active compounds read low 0.998 | locus YMR125W, strain sto1, active compounds read low 1.01 | locus YMR129W, active compounds read low 1.01 | locus YMR205C, strain PFK2, active compounds read low 1.01 | locus YMR223W, strain ubp8, active compounds read low 0.997 | locus YMR231W, strain pep5, active compounds read low 1.01 | locus YMR263W, strain SAP30, active compounds read low 1 | locus YMR307W, strain GAS1, active compounds read low 1.09 | locus YNL067W, strain RPL9B, active compounds read low 0.975 | locus YNL071W, strain lat1, active compounds read low 0.983 | locus YNL183C, strain NPR1, active compounds read low 0.949 | locus YNL209W, strain ssb2, active compounds read low 0.993 | locus YNL233W, strain BNI4, active compounds read low 1.01 | locus YNL248C, strain rpa49, active compounds read low 1 | locus YNL250W, strain rad50, active compounds read low 0.983 | locus YNL271C, strain bni1, active compounds read low 0.993 | locus YNL298W, strain CLA4, active compounds read low 1.01 | locus YNL307C, strain MCK1, active compounds read low 0.986 | locus YNL322C, strain KRE1 (second series), active compounds read low 1.01 | locus YNR049C, strain mso1, active compounds read low 1.02 | locus YNR052C, strain pop2, active compounds read low 0.987 | locus YOL006C, strain TOP1, active compounds read low 1.03 | locus YOL012C, strain htz1 0.986 | locus YOL147C, strain pex11, active compounds read low 0.993 | locus YOR001W, strain rrp6, active compounds read low 1.02 | locus YOR061W, strain CKA2, active compounds read low 0.996 | locus YOR069W, strain VPS5, active compounds read low 0.998 | locus YOR070C, strain gyp1, active compounds read low 0.989 | locus YOR080W, strain dia2, active compounds read low 1.03 | locus YOR083W, strain WHI5, active compounds read low 1.01 | locus YOR106W, strain vam3, active compounds read low 1.02 | locus YOR136W, strain idh2, active compounds read low 0.98 | locus YOR144C, strain elg1, active compounds read low 0.997 | locus YOR184W, strain ser1, active compounds read low 0.991 | locus YOR231W, strain MKK1, active compounds read low 0.989 | locus YOR265W, strain rbl2, active compounds read low 1.01 | locus YOR270C, strain vph1, active compounds read low 0.973 | locus YOR290C, strain snf2, active compounds read low 0.988 | locus YOR316C, strain cot1, active compounds read low 0.989 | locus YPL051W, strain arl3, active compounds read low 1.02 | locus YPL055C, strain LGE1, active compounds read low 1 | locus YPL078C, strain atp4, active compounds read low 1.03 | locus YPL106C, strain sse1, active compounds read low 0.946 | locus YPL240C, strain hsp82, active compounds read low 1.02 | locus YPL241C, strain CIN2, active compounds read low 1 | locus YPL256C, strain CLN2, active compounds read low 0.983 | locus YPR119W, strain clb2, active compounds read low 0.99 | locus YPR141C, strain kar3, active compounds read low 0.999 | locus YPR163C, strain tif3, active compounds read low 1 | locus YPR167C, strain met16, active compounds read low 0.996 | strain wtn01, active compounds read low 0.997
